# HSP90 refold inh = HSP90 refolding inhibition in rabbit reticulocyte lysate; actives 0.91% (n = 290,000); luciferase refolding luminescence, 3 h; inhibition, % at 5.6 µM;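 active = inhibition above the screen-wide mean plus 3 SD, computed separately per campaign, cut at about 16% in these data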;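 note: inhibitors lower the luminescence because luciferase stays unfolded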
# HSF1 activator = increases HSF-1 driven luciferase reporter signal; NIH3T3-HGL HSF-1 luciferase reporter, MG132, 8 h; 100% = twice DMSO control signal; actives 1.7% (n = 300,000); activation, % at 9 µM;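 active = mean replicate activation of at least 50% with a set share of replicates each reaching 50%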
# EBV LMP1 NFkB = reduces LMP1-driven NF-kappaB luciferase signal; LMP1-induced NF-kappaB luciferase reporter cells, luminescence; inhibition, % at 12.5 µM; actives 0.69% (n = 350,000); AID 504558; in the data active = inhibition above about 41%
# TWEAK Fn14 block = blocks TWEAK-Fn14 interaction in a reporter cell assay; actives 2% (n = 360,000); inhibition, % at 10 µM; TWEAK-stimulated Fn14 reporter cells, luciferase luminescence, 8 h; in the data active = inhibition above about 50%
# HSF1 inhib = HSF1 inhibition; actives 0.77% (n = 300,000); NIH3T3-HGL HSE-luciferase, MG132-induced, luminescence 8 h; active compounds read low; AID 2098; activity change, negative = inhibition, % at 7.5 µM (by protocol);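 active = more than half of replicate wells show activity change below -50%, luminescence cut by over half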;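 note: luciferase reports HSF-1 transcriptional activity via heat shock element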
# TROY signal inh = TROY signaling inhibition. Q293 LMP1-TROYcd NF-kB luciferase reporter, 4 h. inhibition, % at 10 µM. actives 0.98% (n = 360,000). AID 1347056;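 active = compounds whose plate-normalised and pattern-corrected inhibition of the luciferase reporter signal at the single screening dose is 50% or more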
# Hits are given with their value; . = inactive; / = not tested or not shown. Rows were chosen to be rich in hits. Some 4.7% of all compounds tested hit in one or more screens of this group.
SMILES,HSP90 refold inh,HSF1 activator,EBV LMP1 NFkB,TWEAK Fn14 block,HSF1 inhib,TROY signal inh
Cc1c(CC(=O)NCC(=O)NCC(=O)N[C@@H](Cc2ccccc2)C(=O)O)c(=O)oc2c(C)c(O)ccc12,/,/,/,.,/,.
Nc1nn(-c2ccccc2)c(N)c1N=Nc1ccccc1,.,.,.,.,.,.
CCN(CC)c1ccc(C(=C2C=CC(=[N+](CC)CC)C=C2)c2ccccc2)cc1,/,94.5,95.0,106.6,94.5,88.6
CC(C)(C)OC(=O)N[C@@H](Cc1ccccc1)C(=O)NCC1CCC(C(=O)N[C@@H](CC(=O)O)C(=O)O)CC1 (stereo not given in full),.,.,.,.,-63.0,.
CC(C)C(=O)N1CCN(CCN2C(=O)c3cccc4cccc(c34)C2=O)CC1,.,.,.,.,.,.
Cc1ccc(S(=O)(=O)NC(=O)c2cccc(Br)c2)cc1,.,.,.,84.5,.,.
C=CCOC(=O)c1[nH]c2c(c1C)C(=O)CC(c1cc(OC)c(OC)c(OC)c1)C2 (stereo not given),.,.,.,64.2,.,.
CCOc1ccc(NC(=S)Nc2cccc3cnccc23)cc1,.,.,.,.,.,.
O=C(Nc1nc2c(s1)CCCC2)c1ccc(S(=O)(=O)N2CCCc3ccccc32)cc1,.,.,.,69.3,.,.
CN1c2ccccc2C(C)(C)[C@]12C=Cc1cc(O)ccc1O2,.,.,.,101.8,.,.
O=c1[nH]c2ccccc2nc1/C=C/c1ccccc1,.,99,.,.,.,.
CCCNC(=O)c1ccccc1C(=O)NCCC,.,.,.,89,.,.
O=C(CN1C(=O)CCOc2ccccc21)Nc1ccc(Cl)c(S(=O)(=O)N2CCOCC2)c1,/,/,42,.,/,.
O=C(c1ccco1)N1CCN(C(=O)N2CCOCC2)CC1,.,71,.,.,.,.
CCC1CCCCN1CCCNC(=O)Cn1c2ccccc2c2nc(=O)cc(C)n21 (stereo not given),.,64,.,.,.,.
CCN1CCN(CCNC(=O)CCCCCn2c(=O)[nH]c3cc(C(=O)OC)ccc3c2=O)CC1,.,.,.,.,-54,.
Cc1nc2cc(NC(=O)Nc3ccc(Br)cc3)ccc2o1,.,58,.,.,.,.
CC(C)C[C@H]1CNC(=O)C(=O)N1C[C@@H]1CCCN1C[C@H](Cc1ccc(O)cc1)N1C[C@H](Cc2ccccc2)N(CC2CCCCC2)C(=O)C1=O,/,/,/,.,/,.
Cc1ccc(NC(=O)CCNC(=O)c2ccco2)cc1,.,.,.,.,.,.
Nc1nn2cc(-c3ccccc3)nc2c2ccccc12,.,58,.,.,.,.
O=C(Cn1c(NCCCO)nc2ccccc21)c1ccco1,16.1,.,.,.,.,.
Cc1ccc(-c2nc3cc(NC(=O)C(C)C)ccc3o2)cc1,.,.,.,61,.,53
CN(C)c1ccc(Nc2nc(N)c([N+](=O)[O-])c(N3CCOCC3)n2)cc1,.,.,.,.,.,70
CC(C)C[C@@H]1COc2cc(N(C)CCO)ccc2S(=O)(=O)N1,/,/,/,.,/,.
Cc1cccc(N(CC(=O)Nc2ccccc2-c2ccccc2)S(=O)(=O)c2ccccc2)c1C,.,53.4,.,.,.,.
SMILES,HSP90 refold inh,HSF1 activator,EBV LMP1 NFkB,TWEAK Fn14 block,HSF1 inhib,TROY signal inh
O=C(c1ccco1)N1CCCN(C(=O)c2ccco2)CC1,.,.,.,.,.,.
Cc1cc(NS(C)(=O)=O)c(=O)n(Cc2cccc(C(F)(F)F)c2)c1,/,/,.,.,/,.
CCCc1c(-c2ccc(O)cc2)nn(-c2ccc(O)cc2)c1-c1ccc(O)cc1,/,.,.,.,.,75
Cc1cc2nc(-c3ccc(SCC(=O)Nc4nccs4)nc3)[nH]c2cc1C,.,/,.,.,/,.
CNC(=S)N/N=C/c1c(Cl)cccc1Cl,.,.,.,.,-59,.
COC(=O)Nc1ccc(S(=O)(=O)N2CCCc3ccccc32)cc1,.,.,.,52.8,.,.
Cc1cccc(-n2c(SCC(N)=O)nc3c(c2=O)C2(CCCC2)Cc2ccccc2-3)c1,.,.,.,.,.,50
O=C(Nc1nccs1)c1ccc(Br)o1,.,.,.,.,.,.
Cc1ccc(NC(=O)c2cccc(S(=O)(=O)N(C)c3ccccc3)c2)cc1S(=O)(=O)N1CCOCC1,.,.,.,53.6,.,.
Cc1[nH]c2ccccc2c1C(=O)COc1ccccc1,.,.,.,.,.,.
CCn1c(/C=C/c2cc(Br)ccc2O)nc2ccccc2c1=O,.,.,.,63,.,.
Cc1occc(=O)c1OC(=O)Nc1ccc(Cl)c(Cl)c1,.,/,.,59.0,/,.
c1ccc2c(c1)C1=NCCN1c1ccccc1-2,/,/,.,.,/,.
Cc1cc(/C=C2\NC(=O)NC2=O)c(C)n1-c1cccnc1,.,.,/,.,.,.
CCn1c(SCC(=O)c2ccccc2)nc2ccccc2c1=O,.,.,.,.,.,.
CCc1cc2c(SC(C)C(=O)NC3CCCC3)ncnc2s1 (stereo not given),/,/,.,.,/,.
CSc1ccccc1C(=O)Nc1ccc2c(c1)CCC2,.,.,.,.,.,.
COC(=O)N1C(=O)[C@@](c2ccccc2)(C(C)C)N1C(=O)OC,.,.,.,61.1,.,.
CCCN1CCC(=NNC(=O)c2ccc(Br)o2)CC1,.,/,.,.,/,.
CCCc1c(C(=O)Nc2ccc(C(F)(F)F)cc2)cnn1-c1ccccc1,.,.,62,.,.,.
COc1ccc(-c2cn3c(C)c(C(=O)N4CCN(c5ccccc5)CC4)sc3n2)cc1,/,/,.,.,/,.
COC(=O)c1ccc(CNC(=O)COC(=O)COc2ccc(OC)cc2)cc1,.,.,.,.,-68,.
Cc1ccc(C(=O)C2CCNCC2)cc1,.,.,.,.,.,.
CC(=O)N1c2ccc(S(=O)(=O)N(C)CC(=O)Nc3ccccc3C)cc2CC1C (stereo not given),.,.,.,.,-61,.
O=C(NCC1CC1)c1ccc2sc([C@@H]3O[C@H](CO)[C@H](O)[C@H](O)[C@H]3O)nc2c1,/,/,/,.,/,.
CN[C@@H](CO)C(=O)NC[C@H]1O[C@@H](n2cnc3c(N)ncnc32)[C@H](O)[C@@H]1O,/,/,/,.,/,.
Cc1ccc(/C=C/C(=O)OCC(=O)NCCN2C(=O)CSC2=O)o1,.,.,.,.,-73,.
O=c1[nH]c2ccccc2nc1/C=C(\O)C1CC1,.,.,.,.,.,.
COc1ccc(C(=O)Nc2cc(OC)c(NC(=O)Nc3ccccc3)cc2OC)cc1,/,/,.,.,/,.
C[C@@H]1COc2cc(N3CCC[C@H]3CO)ccc2S(=O)(=O)N1,/,/,/,.,/,.
